Screening data as filed in PubChem.
A selection: hits, their analogues and other compounds. The true share with any hit is near 21%.
Shiga toxin inh = Shiga toxin inhibition | Vero cells, Shiga toxin protein synthesis inhibition reporter | inhibition, % at 38.7 µM | 9.2% of 290,000 active | AID 2315; in the data active means inhibition mostly above about 28%, no sharp cut-off; inactive means mostly below about 43%; further: 0% is about no effect
Pf growth 48h = inhibits P. falciparum growth in the first generation, 48 h | P. falciparum luciferase growth in erythrocytes, 48 h | Potency, µM (doses to about 28.7 µM), without a hit: at the highest dose activity change, negative = inhibition, most hits filed as inhibitors | 5.9% of 310,000 active | AID 504832; further: potency means the concentration at half of the fitted maximal effect; on the % scale 0 is the no-effect control and ±100 the full control effect
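Luciferase-expressing parasites in RBCs, 2% Hct / 0.1% parasitemia final; RPMI 1640 + 0.5% Albumax; 37 C, 5% CO2, one generation; luminescence read-out, lower signal = inhibition.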
Pf growth 96h = P. falciparum growth inhibition at 96 hour, primary screen for plastid delayed-death inhibitors; Potency, µM (series often up to 28.7 µM), without a hit: at the highest dose activity change, negative = inhibition, most hits filed as inhibitors; 6.9% of 320,000 active; P. falciparum luciferase reporter growth, 96 h; further: potency means the concentration at half of the fitted maximal effect; on the % scale 0 is the no-effect control and ±100 the full control effect
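Two-generation exposure (96 h) targets delayed-death phenotype. Reporter parasites carrying integrated firefly luciferase, in red cells at 2% hematocrit and 0.05% parasitemia final, kept at 37 C, 5% CO2; luminescence loss indicates inhibition.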
NS1 function inh = blocks influenza NS1 protein function; 0.4% of 270,000 active; Potency, µM (series often up to 46.1 µM), without a hit: at the top dose activity, positive = more growth; AID 2326; calls by dose curve; further: potency means the concentration at half of the fitted maximal effect; actives are rising curves; nearly all actives have a fitted effect of over 50% in size
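In this qHTS, NS1 from influenza A is expressed in budding yeast, where it slows growth. Cells are switched from glucose to 2% galactose medium (pH 6.0, -URA), treated with compound, and growth recovery is read at OD600.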
Cycloheximide cs = affects cycloheximide protein synthesis inhibition readout, counter-screen. cell reporter, cycloheximide protein synthesis inhibition counterscreen. max response, %. 12% of 300,000 active; in the data active means max response mostly above about 13%, no sharp cut-off; inactive means mostly below about 14%; further: read at 38.3 µM for the half of the compounds with a filed dose; 0% is about no effect
Giardia FBPA inh-1 = blocks Giardia fructose-bisphosphate aldolase activity; A8B2U2; purified Giardia FBPA; Potency, µM (titrated, usually from 59.6 µM), inactives show at the highest dose activity, negative = inhibition, most hits filed as inhibitors; 0.71% of 290,000 active; AID 2451; further: potency means the concentration at half of the fitted maximal effect; on the % scale 0 is the no-effect control and ±100 the full control effect; nearly all actives have a fitted effect of over 55% in size
Target sequence (A8B2U2 whole entry, looked up): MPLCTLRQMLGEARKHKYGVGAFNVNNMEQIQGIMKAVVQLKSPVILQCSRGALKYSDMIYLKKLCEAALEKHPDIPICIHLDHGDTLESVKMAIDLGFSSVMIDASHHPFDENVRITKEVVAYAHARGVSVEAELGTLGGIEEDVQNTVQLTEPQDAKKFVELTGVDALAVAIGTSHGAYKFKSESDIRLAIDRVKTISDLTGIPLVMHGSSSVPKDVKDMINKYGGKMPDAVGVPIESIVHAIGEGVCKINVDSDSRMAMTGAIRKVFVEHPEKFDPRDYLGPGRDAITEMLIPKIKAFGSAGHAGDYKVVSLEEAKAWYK
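40 nM FBPA preincubated 10 min at RT with compound (up to 57.5 uM final), then substrate plus GAPDH/TPI/NAD/arsenate coupling and diaphorase/resazurin added. Fluorescence read after 20 min at RT, 525/598 nm.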
Giardia growth = blocks growth of Giardia lamblia trophozoites; 5% of 1,500 active; Potency, µM (titrated, usually from 57.5 µM), inactives show at the highest dose activity change, negative = inhibition, hits mostly inhibitors; AID 2785; shares compounds with Giardia FBPA inh-1; Giardia lamblia trophozoite growth inhibition;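 further: potency means the concentration at half of the fitted maximal effect; trophozoites exposed to compound for 48 h at 37 °C; on the % scale 0 is the no-effect control and ±100 the full control effect; nearly all actives have a fitted effect of over 70% in size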
Mammal cell tox = toxic to mammalian cells in Giardia aldolase counter-screen; shares compounds with Giardia FBPA inh-1; mammalian cell viability counter-screen, qHTS; Potency, µM (top dose mostly 57.5 µM), inactives show top-dose viability change, negative = toxicity, most hits filed as inhibitors; 4% of 1,500 active; AID 2786;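 further: Chinese hamster ovary cells used as mammalian cytotoxicity surrogate; viability measured as cellular ATP by luminescence; potency means the concentration at half of the fitted maximal effect; compound exposure lasted 48 h before reading; on the % scale 0 is the no-effect control and ±100 the full control effect; nearly all actives have a fitted effect of over 60% in size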
Giardia FBPA inh-2 = confirmation of Giardia fructose-bisphosphate aldolase inhibitors | purified Giardia aldolase enzyme activity, qHTS | Potency, µM (titrated, usually from 57.5 µM), for the others: at the highest dose activity change, negative = inhibition, hits mostly inhibitors | shares compounds with Giardia FBPA inh-1 | 5% of 1,500 active; further: potency means the concentration at half of the fitted maximal effect; on the % scale 0 is the no-effect control and ±100 the full control effect; nearly all actives have a fitted effect of over 45% in size
Rabbit FBPA inh = rabbit FBP aldolase inhibition by Giardia aldolase hits. shares compounds with Giardia FBPA inh-1. Rabbit muscle FBPA enzyme inhibition, selectivity counter-screen. Potency, µM (titrated, usually from 57.5 µM), without a hit: top-dose activity, negative = inhibition, most hits filed as inhibitors. 4% of 1,500 active; further: potency means the concentration at half of the fitted maximal effect; on the % scale 0 is the no-effect control and ±100 the full control effect; nearly all actives have a fitted effect of over 60% in size
Target sequence (P00883 whole entry, looked up): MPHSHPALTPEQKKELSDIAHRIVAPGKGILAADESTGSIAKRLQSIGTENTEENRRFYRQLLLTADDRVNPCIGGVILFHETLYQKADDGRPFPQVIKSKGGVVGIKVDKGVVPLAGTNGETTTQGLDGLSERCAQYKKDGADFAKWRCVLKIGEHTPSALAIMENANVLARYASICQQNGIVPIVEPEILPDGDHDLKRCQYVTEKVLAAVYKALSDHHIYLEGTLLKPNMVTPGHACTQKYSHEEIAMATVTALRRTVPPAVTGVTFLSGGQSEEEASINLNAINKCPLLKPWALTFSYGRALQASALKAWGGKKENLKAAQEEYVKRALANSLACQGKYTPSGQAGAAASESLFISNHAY
GAPDH coupling = GAPDH inhibition flagged for Giardia aldolase hits | AID 2795 | 6% of 1,500 active | GAPDH coupling enzyme counterscreen, biochemical, qHTS | shares compounds with Giardia FBPA inh-1 | Potency, µM (titrated, usually from 57.5 µM), for inactives: top-dose activity change, negative = inhibition, actives largely listed as inhibitors; further: potency means the concentration at half of the fitted maximal effect; on the % scale 0 is the no-effect control and ±100 the full control effect; nearly all actives have a fitted effect of over 55% in size
Starred values were filed as active, the others as inactive; [ ] = remark or other dose. Unless noted, the call rests on the fitted dose curve; in most records, active means well fitted curve in the direction sought with a large enough effect; inconclusive means small, poorly fitted or top-dose-only effect, or another doubt; inactive means no such curve, though single readings can be large; an effect the other way counts as inactive or inconclusive.

For O=c1oc2c(O)c(O)cc3c(=O)oc4c(O)c(O)cc1c4c23 the results were Shiga toxin inh -6, Pf growth 48h 5.2µM*, Pf growth 96h 3.7µM*, NS1 function inh -2%, Cycloheximide cs -2, Giardia FBPA inh-1 2µM*, Giardia growth 15%, Mammal cell tox 4%, Giardia FBPA inh-2 inconclusive, Rabbit FBPA inh inconclusive and GAPDH coupling inconclusive.
Screening O=C(CCSc1ccccc1)Nc1nnc(-c2cccs2)o1 returned Shiga toxin inh -9, Pf growth 48h 20%, Pf growth 96h 32%, NS1 function inh -3%, Cycloheximide cs -1, Giardia FBPA inh-1 16µM*, Giardia growth -13%[10.4 µM], Mammal cell tox -14%, Giardia FBPA inh-2 3%, Rabbit FBPA inh 5% and GAPDH coupling 6%.
CCc1nnc(N/N=C\c2ccc(OC(C)=O)c(OC)c2)n1N was read as Shiga toxin inh 11, Pf growth 48h 1%, Pf growth 96h -5%, NS1 function inh -5%, Cycloheximide cs 2, Giardia FBPA inh-1 16µM*, Giardia growth -3%[38.3 µM], Mammal cell tox -28%, Giardia FBPA inh-2 3.7µM*, Rabbit FBPA inh 5.2µM* and GAPDH coupling 5.8µM*.
O=C(/C=C/c1ccc(O)cc1)OC[C@H]1O[C@@H](Oc2c(-c3ccc(O)cc3)oc3cc(O)cc(O)c3c2=O)[C@H](O)[C@@H](O)[C@@H]1O was read as Shiga toxin inh 13, Cycloheximide cs -4 and Giardia FBPA inh-1 4%.
`COc1cccc(C2CC(=O)N3CN(c4ccccc4F)CSC3=C2C#N)c1` (stereo unspecified) gave Shiga toxin inh -22, Pf growth 96h 1%, NS1 function inh 4%, Cycloheximide cs -6, Giardia FBPA inh-1 3.2µM*, Giardia growth -7%[10.4 µM], Mammal cell tox 19%, Giardia FBPA inh-2 -20%, Rabbit FBPA inh -26% and GAPDH coupling -6%.
For COc1ccc(C(=O)NCC(=O)OCC(=O)NCCC2=CCCCC2)cc1 the results were Shiga toxin inh 29, Pf growth 48h inconclusive, Pf growth 96h 12%, NS1 function inh -3%, Cycloheximide cs -3 and Giardia FBPA inh-1 1%.
`COc1cc(Br)cc(Br)c1OCC(=O)N/N=C/c1c(C)n(C)n(-c2ccccc2)c1=O` gave Shiga toxin inh 2, Pf growth 48h 5%, Pf growth 96h -17%, NS1 function inh 12% and Cycloheximide cs -2.
COc1ccc(CC(=O)OCC(=O)N2CCCc3ccccc32)cc1 was read as Pf growth 48h -8% and Pf growth 96h 3%.
For O=c1cnnc(N/N=C/c2ccccn2)[nH]1 the results were Shiga toxin inh -18, Pf growth 48h inconclusive, Pf growth 96h inconclusive, NS1 function inh -1%, Cycloheximide cs -2, Giardia FBPA inh-1 0.79µM*, Giardia growth 2%[38.3 µM], Mammal cell tox inconclusive, Giardia FBPA inh-2 4%, Rabbit FBPA inh -5% and GAPDH coupling -16%.
COc1ccc(OC)c(C2CC(=O)N3CN(c4cccc(Cl)c4C)CSC3=C2C#N)c1 (stereo unspecified) was read as Shiga toxin inh -4, Pf growth 96h 3%, NS1 function inh -34%, Cycloheximide cs 1, Giardia FBPA inh-1 1.4µM*, Giardia growth inconclusive, Mammal cell tox -9%, Giardia FBPA inh-2 -29%, Rabbit FBPA inh inconclusive and GAPDH coupling inconclusive.
For Cc1ccc2nc(-c3ccc(O)cc3)c(Nc3ccc4c(c3)OCCO4)n2c1 the results were Shiga toxin inh 1, Pf growth 96h inconclusive, NS1 function inh 3%, Cycloheximide cs -3 and Giardia FBPA inh-1 3%.
CCCCOc1c(Br)cc(CNCCCN2CCOCC2)cc1OC was read as Shiga toxin inh -7, Pf growth 48h 13µM*, Pf growth 96h 10µM*, NS1 function inh 17%, Cycloheximide cs 1, Giardia FBPA inh-1 20µM*, Giardia growth inconclusive, Mammal cell tox -9%, Giardia FBPA inh-2 3%, Rabbit FBPA inh 3% and GAPDH coupling 8%.
Cc1cccc(C(=O)Nc2nnc(C3=COCCO3)o2)c1 was read as Shiga toxin inh 3, Pf growth 48h -11%, Pf growth 96h inconclusive, NS1 function inh -2%, Cycloheximide cs 1, Giardia FBPA inh-1 18µM*, Giardia growth inconclusive, Mammal cell tox -1%, Giardia FBPA inh-2 -4%, Rabbit FBPA inh -5% and GAPDH coupling 0%.
`COc1ncc(C2=CC(=O)CC(C)(C)C2)cn1` gave Pf growth 48h 22% and Pf growth 96h 61%.
CCCNC(=O)Nc1ccc(NC(C)=O)cc1 was read as Shiga toxin inh -3, Pf growth 48h -7%, Pf growth 96h 334%, NS1 function inh 0%, Cycloheximide cs -4 and Giardia FBPA inh-1 2%.
For CCN(CC)c1ccc(N)cc1S(=O)(=O)Nc1ccccc1OC the results were Shiga toxin inh 14, Pf growth 48h -6%, Pf growth 96h 11%, NS1 function inh -2%, Cycloheximide cs -2, Giardia FBPA inh-1 16µM*, Giardia growth 13%[10.4 µM], Mammal cell tox 0%, Giardia FBPA inh-2 1%, Rabbit FBPA inh 4% and GAPDH coupling 16%.
Screening O=C(NC(=S)Nc1cccnc1Cl)c1ccc(Cl)cc1 returned Shiga toxin inh 114*, Pf growth 48h 46%, Pf growth 96h -5%, NS1 function inh -44%, Cycloheximide cs 50*, Giardia FBPA inh-1 13µM*, Giardia growth -21%, Mammal cell tox -5%, Giardia FBPA inh-2 2%, Rabbit FBPA inh 4% and GAPDH coupling -1%.
